Hit rate of the full screen: of about 290,000 compounds, about 11,000 (3.8%) were called active. This is one part of a sample in which actives are shown more often than they occur.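 How the source made its calls: active means mean replicate inhibition above about 79%, with every replicate also reaching it (limit read from the data); inconclusive means only one of the two criteria met; inactive means mean below limit and not every replicate reaching it.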
The compounds below were run against FAD-linked sulfhydryl oxidase ALR (Homo sapiens) (UniProt P55789) (assay: ALR-catalysed DTT oxidation blockers – biochemical, H2O2 detection, HRP-luminol luminescence, single point, primary screen (AID 485317)). Conditions: purified ALR, stronger effect = higher value, concentration not given here.
Chain of FAD-linked sulfhydryl oxidase ALR (Homo sapiens) (P55789 whole entry, looked up): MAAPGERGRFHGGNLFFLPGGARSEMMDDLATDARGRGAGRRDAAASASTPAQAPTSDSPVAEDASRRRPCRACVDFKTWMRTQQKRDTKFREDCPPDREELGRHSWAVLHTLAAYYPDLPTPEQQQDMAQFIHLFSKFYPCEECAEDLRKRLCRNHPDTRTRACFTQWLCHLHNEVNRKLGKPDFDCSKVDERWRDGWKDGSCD

inhibition, inactive:
C=CCC(NCc1ccco1)c1ccc(OC)cc1 (stereo not given) 1.8%
CCCc1nc2c(c(=O)c3ccccc3n2C)c(=O)n1-c1cc(C)cc(C)c1 9.11%
CCn1c(-c2ccoc2C)n[nH]c1=S 6.36%
CC(=O)Nc1cccc(-c2nc3ccccc3s2)c1C -21%
COc1cccc(NC(=O)CCc2nnc3ccc(N4CCC(C)CC4)nn23)c1 -1.49%
CC1(C)O[C@H]2CC(=O)OCC23[C@H]2CC[C@@]4(C)[C@H](c5ccoc5)OC(=O)[C@H]5O[C@]54[C@]2(C)C(=O)C[C@@H]13 (stereo not given in full) -10.7%
COc1ccc2cc(C(=O)NCC3CCCO3)[nH]c2c1 (stereo not given) -17.8%
CCOC(=O)c1cc(Sc2ccccc2N)cc(C(=O)OCC)n1 -11.9%
COc1ccc(OC)c(S(=O)(=O)Nc2c(C)nn(C)c2C)c1 -0.73%
Cc1ccc(C)c(NC(=O)CN(C)C(=O)COc2ccc3ccccc3c2)c1 -13.6%
C=CCOc1ccc(/C=N/NC(=O)C(C)Sc2ccccn2)cc1OCC (stereo not given) -4.04%
O=C1N[C@H](Cc2c[nH]c3ccccc23)COC(=O)[C@H](Cc2ccc(F)cc2)C/C=C\C[C@H]1CC(=O)N(CCO)Cc1ccccc1 -0.125%
Cc1cc(=O)oc2c(C)c(OCC(=O)NCCN3CCOCC3)ccc12 -3.13%
CCOc1cc2[nH]c(=S)n(Cc3ccc(C(=O)N4CCN(C)CC4)cc3)c(=O)c2cc1OCC -0.332%
COc1ccc(CNC2CCCCC2)cc1 -5.38%
Cc1cccc(C(=O)NCCCN(C)CCCNC(=O)c2cccc(C)c2)c1 -2.47%
CCCCN(C(=O)CSCC(=O)Nc1ccc(OC)cc1)c1c(N)n(CCC)c(=O)[nH]c1=O 2.82%
COc1ccc(CNC(=O)COC(=O)c2sccc2C)cc1OC 2.29%
CCCCn1c(N)c(N(CC(C)C)C(=O)CSc2ccc([N+](=O)[O-])cc2)c(=O)[nH]c1=O -3.66%
O=C(Nc1nnc(-c2ccccc2)o1)c1cccc(S(=O)(=O)N2CCOCC2)c1 9.18%
CCN1C(=O)[C@@H]2[C@@H](c3ccc(-c4ccccc4)cc3)N3CCCC[C@@]3(C(=O)OC)[C@@H]2C1=O -1.67%
CC(C)Cc1nc(N2CCOCC2)c(C#N)c2c1CCC2 -5.9%
O=C(Nc1nsc(-c2ccccc2)n1)c1ccncc1 1.28%
O=C(COC(=O)C1CCCO1)Nc1nc(-c2ccc(F)cc2)cs1 (stereo not given) -4.39%
COc1ccc(Cl)cc1CSc1ncn[nH]1 3.36%
Cc1ccc(S(=O)(=O)N2CCCCC2)cc1C(=O)N(C)CC(=O)Nc1cccc(F)c1 -10.8%
O=C(COC(=O)CCOc1ccccc1)Nc1cc(S(=O)(=O)N2CCCCC2)ccc1Cl 4.02%
O=C(CCSc1ccccc1)N1CCN(c2ccccc2F)CC1 -13.1%
COc1ccc(CC(=O)NC(C)CCc2ccccc2)cc1 (stereo not given) -14.5%
CCN(CC)S(=O)(=O)c1ccc(N2CCCC2)c(NC(=O)c2ccc([N+](=O)[O-])o2)c1 -36.7%
COc1ccccc1N1CCN(CC(=O)Nc2ccnn2C2CCCC2)CC1 21.7%
Cc1cc(NC(=O)CSCc2ccccc2C)no1 29%
Cc1oc2nc(SCC(=O)NCc3cccnc3)nc(N)c2c1C -4.94%
COc1ccc(S(=O)(=O)N2CCOCC2)cc1NC(=O)Cc1c(F)cccc1Cl -4.89%
COc1ccc(NS(=O)(=O)c2cc(NC(=O)COc3ccccc3F)ccc2OC)cc1 -2.82%
O=C(COC(=O)c1ccc2ncsc2c1)Nc1ccc(Cl)cc1 16%
CNC(C)C#Cc1ccc2sc3cc(OC)c(OC)cc3c(=O)c2c1 (stereo not given) -24.4%
O=C1NC(c2cccc(Cl)c2)Nc2ccccc21 (stereo not given) 0.575%
O=C1C=C(c2cccc(Cl)c2)C[C@@H](c2ccc(F)cc2)C1 -8.67%
Cc1c(C(=O)OCC(=O)N2CCCC2=O)oc2ccccc12 -37.2%
COC(=O)c1ccc(C)c(NC(=O)Cn2c(C)csc2=O)c1 -1.89%
CC1(C)CC(=O)C=C(c2ccc(Cl)c(C(F)(F)F)c2)C1 3.75%
CC(C)c1c(C(=O)N/N=C/c2ccc(-c3ccccc3)cc2)nnn1-c1nonc1N -10.7%
COc1cc(/C=C/C(=O)OCC(=O)Nc2cccc(Oc3ccccc3)c2)ccc1O -5.43%
Cc1c(NC(=O)CN(C)CC(=O)Nc2ccc(F)c(F)c2F)c(=O)n(-c2ccccc2)n1C -2.04%
O=C1CC(c2ccccc2)C(=O)N1c1cccc(O)c1 (stereo not given) 14.5%
Cc1ccc(N2CC(C(=O)Nc3cc(Cl)ccc3-n3cncn3)CC2=O)cc1 (stereo not given) -10%
O=C(COc1ccc(Cl)cc1)Nc1ccc2c(c1)OCO2 -11.8%
COC(=O)c1cccc(C(=O)N2CCC(CCC(=O)NCc3ccc(F)cc3)CC2)c1 -3.28%
COc1ccccc1C(=O)NC(CCSC)C(=O)N1CCN(C/C=C/c2ccccc2)CC1 (stereo not given) -15.9%
COCCCN(C(=O)CSCc1ccc(C)cc1)c1c(N)n(Cc2ccccc2)c(=O)[nH]c1=O 46.2%
COc1cccc(NC(=O)C(=O)c2cn(CC(=O)N3CCOCC3)c3ccccc23)c1 4.42%
CCOc1ccc(/C=N/NC(=O)C(C)Sc2ccccn2)cc1OCC (stereo not given) -8.94%
O=C1N[C@@H](Cc2ccccc2)C(=O)N2[C@H]1C[C@]1(Br)c3ccccc3N(S(=O)(=O)c3ccccc3)[C@H]21 -12.1%
O=C(CNC(=O)C12CC3CC(CC(C3)C1)C2)OCC(=O)N1CCCCC1 -2.51%
COc1ccccc1CN1CC(C(=O)NCCc2cn[nH]c2)CCC1=O (stereo not given) -0.59%
Cc1nc2ccccn2c(=O)c1NC(=O)c1cccs1 -1.56%
Brc1cnc2ccccc2c1N1CCCCC1 -0.469%
S=C(Nc1ccc(Br)cc1)NC1CCN(Cc2ccccc2)CC1 17%
CCN(CC(=O)Nc1ccccc1C(F)(F)F)C(=O)CSCc1c(C)noc1C 6.19%
COc1ccc(OCC(=O)N2CCN(C(=O)c3cccs3)CC2)cc1 -3.05%
S=C(NCC1CCCO1)N1CCN(c2ccc(Cl)c(Cl)c2)CC1 (stereo not given) 0.527%
COc1ccc(C(=O)NC(Cc2ccc(OC(=O)c3ccc(OC)cc3)cc2)C(=O)O)cc1 (stereo not given) 15.2%
CC(C)n1c(=S)[nH]c2cc(C(F)(F)F)ccc21 25.9%
CCOc1cc(N2CCOCC2)c(OCC)cc1NC(=O)COc1cccc(Cl)c1 -15.1%
O=C(NCc1ccco1)c1ccc([N+](=O)[O-])cc1Cl -19%
O=C1CSc2ccc(C(=O)NCc3ccccn3)cc2N1 -5.07%
Cc1ccc(CCC(=O)Nc2ncc(Cc3cc(Cl)ccc3Cl)s2)o1 53.6%
CN(CC(=O)NCCc1ccc(S(N)(=O)=O)cc1)CC(=O)Nc1ccc(F)c(F)c1F -4.6%
COc1ccc(CCNC(=O)COC(=O)c2cnc(Cl)c(Cl)c2)cc1 -2.44%
Cc1cc(C)n(-c2ccc(C(=O)O)cc2[N+](=O)[O-])n1 -3.49%

inhibition, active:
Cc1[nH]c2ccccc2c1SCC(=O)Nc1nccs1 97.1%
Oc1ccc(/C=N/N(Cc2ccccc2)c2ccccc2)cc1 99.2%
Cc1ccc(-c2nc(C)sc2CC(=O)O)cc1 99.3%
Cc1cc(NC(=O)OC(C)C)ccc1-c1ccc(NC(=O)OC(C)C)cc1C 91.5%
CCNc1nc(NCC)nc(N/N=C/c2ccc(O)c(OC)c2)n1 99.1%
NS(=O)(=O)c1ccc(NC(=S)NNC(=O)c2cccs2)cc1 96.9%
Cc1cc(OC(C)C(=O)Nc2ccc(S(=O)(=O)Nc3onc(C)c3C)cc2)cc(C)c1Cl (stereo not given) 97.6%
C/C(=N\Nc1nc2ccccc2[nH]1)c1cccs1 99%
Cc1ccc2nc(NC(=O)CSc3nc(=O)n(CCCN(C)C)c4c3CCC4)sc2c1 97.3%
COC(=O)c1cccc(C(=O)N2CCCC(Nc3ccc4c(c3)OCCO4)C2)c1 (stereo not given) 93.9%
COc1ccc2cc(CCl)c(Cl)nc2c1 98%
O=C1CSC(c2cccc(F)c2)N1c1ccccc1F (stereo not given) 91.3%
Cc1ccc(NC(=O)C(C)Sc2nnc(C3CC3)n2C2CC2)cc1S(=O)(=O)N1CCOCC1 (stereo not given) 96.1%
Cc1c(C(=O)NC(=S)NCc2cccnc2)oc2ccccc12 93.3%
Cc1ccc(CNC(=O)c2ccc(CS(=O)Cc3cccc(Cl)c3)o2)cc1 (stereo not given) 92.3%
CCN(CC)CCCNC(=O)c1ccc2c(=O)n(Cc3ccc4c(c3)OCO4)c(=S)[nH]c2c1 95%
Cn1c(-c2sc3cc(C(F)(F)F)cnc3c2-c2ccccc2)n[nH]c1=S 96.3%
O=C(NN=C1CCC(=NNC(=O)c2cccnc2)CC1)c1cccnc1 99.1%
Nc1ccc(OCC(O)C[n+]2ccc(CCS(=O)(=O)[O-])cc2)cc1 (stereo not given) 98.1%

— PubChem BioAssay AID485317 (Broad Institute, 2010)
